The text below walks through data of PubChem BioAssay (EPA / NIEHS).

The source made the active and inactive calls. How the source made its calls: active means hit-call score of the fitted dose curve at least 0.9, where 1 is the maximum; inactive means score below 0.9.

Read-out in one assay: TIMP metallopeptidase inhibitor 2 (TIMP2), TIMP2 (gene 7077)
The experiment in a line: BSK_KF3CT_TIMP2: BioMAP Diversity Plus: KF3CT Assay for TIMP metallopeptidase inhibitor 2 (TIMP2) Biomarker Activity (AID 2283071). Particulars: primary human keratinocytes with fibroblasts; actives raise or lower the signal. Summed up:
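ELISA readout of TIMP-2 in keratinocyte plus foreskin fibroblast co-cultures (human skin primary cells), 24 h post-dose. Gain or loss of signal fitted relative to DMSO.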
On to `Oc1ccccc1O`, for which the result was inactive.
As usually defined, the AC50 is the concentration at which the activity in the assay is half-maximal. As for `CCN(CC)CCOc1ccc(C(=C(Cl)c2ccccc2)c2ccccc2)cc1`, the AC50 is 12.6 µM (active).
With `CC(COCC(C)OC(=O)c1ccccc1)OC(=O)c1ccccc1` (configuration not stated), the result was inactive.
Same read-out and setting: the entry for `CC(C)OC(=O)C(C)(C)Oc1ccc(C(=O)c2ccc(Cl)cc2)cc1` is “inactive”.
For `Cc1cc(Cc2ccc(N)c(C)c2)ccc1N`, the outcome was inactive.
On the same count and under the same terms, the result for `C/C=C/C=C/C(=O)O` reads “inactive”; that for `CCCCCCCCCCCCCCCCO`, “inactive”; that for `CC(=O)OC1CC(C)OC(C)O1` (configuration not stated), “inactive”.
Still for that read-out and setting: the result for `O=C(Oc1ccccc1)c1cccc(C(=O)Oc2ccccc2)c1` reads “inactive”; that for `CC(C)(C)c1ccccc1`, “inactive”; that for `CCOCCOCCO`, “inactive”.
Same read-out and setting: the result for `CC(C)(O)c1ccc(CNC(=O)c2cccnc2Oc2ccc(F)cc2)cc1` reads “inactive”.
Consider `CC(C)COC(=O)CCCCC(=O)OCC(C)C`, for which the outcome was inactive.
For `CC(=O)[C@@]1(O)CC[C@H]2[C@@H]3CCC4=CC(=O)CC[C@]4(C)[C@H]3CC[C@@]21C`, the outcome was inactive.
Still for that read-out and setting: the entry for `COC(=O)CCC(=O)OC` is “inactive”; for `CO[C@@H]1COCC[C@@H]1N[C@@H]1CC[C@@](C(=O)N2CCc3ncc(C(F)(F)F)cc3C2)(C(C)C)C1` it is “inactive”; for `CCc1cc(C2=C(C(=O)O)N(c3ccccc3C(F)(F)F)S(=O)(=O)c3ccccc32)cc2c1OCO2` it is “inactive”.
On the same count and under the same terms, the entry for `O=C(O)c1[nH]n(-c2ccc(S(=O)(=O)O)cc2)c(=O)c1N=Nc1ccc(S(=O)(=O)O)cc1` is “inactive”; for `Cc1ccc(-c2cc(C(F)(F)F)nn2-c2ccc(S(N)(=O)=O)cc2)cc1` it is “inactive”.
On the same count and under the same terms, the result for `CC(=O)OCC(COC(C)=O)OC(C)=O` reads “inactive”.
As for `O=C(N[C@@H](c1ccccc1)[C@@H]1CCCCN1)c1cccc(C(F)(F)F)c1Cl`, the AC50 is 12.4 µM (active).
With `O=C(O)CC(O)(CC(=O)O)C(=O)O`, the result was inactive.
With `Cc1cn([C@H]2C=C[C@@H](CO)O2)c(=O)[nH]c1=O`, the outcome was inactive.
The same measure, in the same setting: the result for `CCCC(=O)O` reads “inactive”.
The same measure, in the same setting: the entry for `O=[Si]=O` is “inactive”; for `CC(C)c1cccc(C(C)C)c1NC(=O)NS(=O)(=O)c1cc(C(C)(C)O)co1` it is “inactive”.
Still for that read-out and setting: the result for `CC(=O)CC(c1ccccc1)c1c(O)c2ccccc2oc1=O` (configuration not stated) reads “inactive”; that for `Nc1nc(Cl)nc2c1ncn2[C@H]1C[C@H](O)[C@@H](CO)O1`, “inactive”.
Take `CCCCCCCCCCCCCCOS(=O)(=O)O`: the AC50 was 7.76 µM (active).

Read-out in another assay: Transforming growth factor beta 1 (TGFb1), TGFB1 (gene 7040)
The experiment in a line: BSK_KF3CT_TGFb1: BioMAP Diversity Plus: KF3CT Assay for Transforming growth factor beta 1 (TGFb1) Biomarker Activity (AID 2283072). The conditions noted are these: primary human keratinocytes with fibroblasts; actives raise or lower the signal. Put shortly:
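Read-out: ELISA for TGF-b1 in keratinocyte/foreskin fibroblast human skin co-culture, 24 h after dosing; bidirectional curve fit vs DMSO baseline; gain or loss of signal scored.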
As to `Oc1ccccc1O`, the AC50 is 10.4 µM (active).
Still for that read-out and setting: the result for `CCN(CC)CCOc1ccc(C(=C(Cl)c2ccccc2)c2ccccc2)cc1` reads 12.4 µM (active).
As for `CC(COCC(C)OC(=O)c1ccccc1)OC(=O)c1ccccc1` (configuration not stated), the outcome was inactive.
Still for that read-out and setting: the entry for `CC(C)OC(=O)C(C)(C)Oc1ccc(C(=O)c2ccc(Cl)cc2)cc1` is “inactive”.
On to `Cc1cc(Cc2ccc(N)c(C)c2)ccc1N`, for which the result was inactive.
On the same count and under the same terms, the entry for `C/C=C/C=C/C(=O)O` is “inactive”; for `CCCCCCCCCCCCCCCCO` it is “inactive”.
In the case of `CC(=O)OC1CC(C)OC(C)O1` (configuration not stated), the outcome was inactive.
On the same count and under the same terms, the entry for `O=C(Oc1ccccc1)c1cccc(C(=O)Oc2ccccc2)c1` is “inactive”; for `CC(C)(C)c1ccccc1` it is “inactive”.
On to `O=C1OC(c2ccc(O)cc2)(c2ccc(O)cc2)c2ccccc21`, for which the AC50 is 12.6 µM (active).
For the molecule `CCOCCOCCO`, the outcome was inactive.
As for `CC(C)(O)c1ccc(CNC(=O)c2cccnc2Oc2ccc(F)cc2)cc1`, the result was inactive.
Still for that read-out and setting: the entry for `CC(C)COC(=O)CCCCC(=O)OCC(C)C` is “inactive”.
On the same count and under the same terms, the entry for `CC(=O)[C@@]1(O)CC[C@H]2[C@@H]3CCC4=CC(=O)CC[C@]4(C)[C@H]3CC[C@@]21C` is “inactive”; for `COC(=O)CCC(=O)OC` it is “inactive”.
The same measure, in the same setting: the entry for `CO[C@@H]1COCC[C@@H]1N[C@@H]1CC[C@@](C(=O)N2CCc3ncc(C(F)(F)F)cc3C2)(C(C)C)C1` is “inactive”.
As to `CCc1cc(C2=C(C(=O)O)N(c3ccccc3C(F)(F)F)S(=O)(=O)c3ccccc32)cc2c1OCO2`, the outcome was inactive.
Still for that read-out and setting: the result for `O=C(O)c1[nH]n(-c2ccc(S(=O)(=O)O)cc2)c(=O)c1N=Nc1ccc(S(=O)(=O)O)cc1` reads “inactive”.
The same measure, in the same setting: the entry for `Cc1ccc(-c2cc(C(F)(F)F)nn2-c2ccc(S(N)(=O)=O)cc2)cc1` is “inactive”; for `CC(=O)OCC(COC(C)=O)OC(C)=O` it is “inactive”.
Turning to `O=C(N[C@@H](c1ccccc1)[C@@H]1CCCCN1)c1cccc(C(F)(F)F)c1Cl`, the AC50 is 20 µM (active).
For `O=C(O)CC(O)(CC(=O)O)C(=O)O`, the result was inactive.
Take `Cc1cn([C@H]2C=C[C@@H](CO)O2)c(=O)[nH]c1=O`: the outcome was inactive.
As to `CCCC(=O)O`, the outcome was inactive.
Same read-out and setting: the result for `O=[Si]=O` reads “inactive”; that for `CC(C)c1cccc(C(C)C)c1NC(=O)NS(=O)(=O)c1cc(C(C)(C)O)co1`, “inactive”.
Same read-out and setting: the entry for `CC(=O)CC(c1ccccc1)c1c(O)c2ccccc2oc1=O` (configuration not stated) is “inactive”; for `Nc1nc(Cl)nc2c1ncn2[C@H]1C[C@H](O)[C@@H](CO)O1` it is “inactive”.
For the molecule `CCCCCCCCCCCCCCOS(=O)(=O)O`, the concentration at half-maximal activity (AC50) was 5.78 µM (active).

Read-out in another assay: C-C motif chemokine 2 (Homo sapiens) (UniProt P13500)
The experiment in a line: BSK_KF3CT_MCP1: BioMAP Diversity Plus: KF3CT Assay for Monocyte Chemoattractant Protein 1 (MCP1/CCL2) Biomarker Activity (AID 2283073). Particulars: primary human keratinocytes with fibroblasts; actives raise or lower the signal. Summed up: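 KF3CT skin co-culture (keratinocytes/foreskin fibroblasts), 24 h post-dose; MCP-1 by ELISA; gain/loss of signal fit bidirectionally vs DMSO baseline.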
For the molecule `Oc1ccccc1O`, the AC50 is 1.14 µM (active).
Still for that read-out and setting: the figure for `CCN(CC)CCOc1ccc(C(=C(Cl)c2ccccc2)c2ccccc2)cc1` is 14.3 µM (active).
Consider `CC(COCC(C)OC(=O)c1ccccc1)OC(=O)c1ccccc1` (configuration not stated), for which the outcome was inactive.
On to `CC(C)OC(=O)C(C)(C)Oc1ccc(C(=O)c2ccc(Cl)cc2)cc1`, for which the result was inactive.
Still for that read-out and setting: the result for `Cc1cc(Cc2ccc(N)c(C)c2)ccc1N` reads “inactive”.
Turning to `CCCCCCCCCCCCCCCCO`, the outcome was inactive.
Same read-out and setting: the entry for `CC(=O)OC1CC(C)OC(C)O1` (configuration not stated) is “inactive”; for `O=C(Oc1ccccc1)c1cccc(C(=O)Oc2ccccc2)c1` it is “inactive”.
Same read-out and setting: the result for `CC(C)(C)c1ccccc1` reads “inactive”; that for `O=C1OC(c2ccc(O)cc2)(c2ccc(O)cc2)c2ccccc21`, “inactive”.
With `CCOCCOCCO`, the outcome was inactive.
On the same count and under the same terms, the entry for `CC(C)(O)c1ccc(CNC(=O)c2cccnc2Oc2ccc(F)cc2)cc1` is “inactive”; for `CC(C)COC(=O)CCCCC(=O)OCC(C)C` it is “inactive”; for `CC(=O)[C@@]1(O)CC[C@H]2[C@@H]3CCC4=CC(=O)CC[C@]4(C)[C@H]3CC[C@@]21C` it is “inactive”.
On the same count and under the same terms, the entry for `COC(=O)CCC(=O)OC` is “inactive”.
For the molecule `CO[C@@H]1COCC[C@@H]1N[C@@H]1CC[C@@](C(=O)N2CCc3ncc(C(F)(F)F)cc3C2)(C(C)C)C1`, the outcome was inactive.
Same read-out and setting: the result for `CCc1cc(C2=C(C(=O)O)N(c3ccccc3C(F)(F)F)S(=O)(=O)c3ccccc32)cc2c1OCO2` reads “inactive”; that for `O=C(O)c1[nH]n(-c2ccc(S(=O)(=O)O)cc2)c(=O)c1N=Nc1ccc(S(=O)(=O)O)cc1`, “inactive”; that for `Cc1ccc(-c2cc(C(F)(F)F)nn2-c2ccc(S(N)(=O)=O)cc2)cc1`, “inactive”.
With `CC(=O)OCC(COC(C)=O)OC(C)=O`, the outcome was inactive.
For the molecule `O=C(N[C@@H](c1ccccc1)[C@@H]1CCCCN1)c1cccc(C(F)(F)F)c1Cl`, the outcome was inactive.
Same read-out and setting: the entry for `O=C(O)CC(O)(CC(=O)O)C(=O)O` is “inactive”; for `Cc1cn([C@H]2C=C[C@@H](CO)O2)c(=O)[nH]c1=O` it is “inactive”; for `CCCC(=O)O` it is “inactive”.
The same measure, in the same setting: the entry for `CC(C)c1cccc(C(C)C)c1NC(=O)NS(=O)(=O)c1cc(C(C)(C)O)co1` is “inactive”; for `CC(=O)CC(c1ccccc1)c1c(O)c2ccccc2oc1=O` (configuration not stated) it is “inactive”.
Still for that read-out and setting: the entry for `Nc1nc(Cl)nc2c1ncn2[C@H]1C[C@H](O)[C@@H](CO)O1` is “inactive”.
Regarding `CCCCCCCCCCCCCCOS(=O)(=O)O`, the AC50 is 8.92 µM (active).
